# A selection: hits, their analogues and other compounds. The true share with any hit is near 19%.
# HT1080-NT tox = qHTS for induction of synthetic lethality in tumor cells producing 2HG: qHTS for the HT-1080-NT fibrosarcoma cell line. HT-1080-NT fibrosarcoma viability, CellTiter-Glo ATP luminescence, 48 h. Potency, µM (highest dose often 46.1 µM), without a hit: at the top dose activity, negative = less viability, hits mostly cytotoxic. hit rate 1.6% among 360,000;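 further: NT is the 2HG producing partner of a matched IDH1 knockdown line; potency means the concentration at half of the fitted maximal effect; 0% = DMSO-treated cells and -100% = media-only wells without cells; nearly all actives have a fitted effect of over 55% in size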
#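 Viability of the 2HG-overproducing fibrosarcoma line after 48 hours of compound exposure at 37 degrees C was determined by luminescence with CellTiter-Glo, and concentration-effect curves were then fitted and categorized.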
# TDP1 cell noCPT = qHTS for Inhibitors of human tyrosyl-DNA phosphodiesterase 1 (TDP1): qHTS in cells in absence of CPT. DT40 Tdp1-/- hTDP1 cells, no CPT, ATP luminescence, 48 h. Potency, µM (doses to about 46.2 µM), without a hit: at the top dose activity change, negative = growth inhibition, most hits filed as inhibitors. hit rate 15% among 420,000. AID 686978, 2013; further: potency means the concentration at half of the fitted maximal effect; nearly all actives have a fitted effect of over 55% in size
#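 Chicken DT40 Tdp1-/- cells stably complemented with human TDP1 were seeded at 400 cells/well with DMSO in place of 20 nM camptothecin. After compound pinning, cells grew at least 48 hr at 37 °C; viability read by CellTiter-Glo luminescence.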
# IL-1B inflam inh = qHTS for Inhibitors of Inflammasome Signaling: IL-1-beta AlphaLISA Primary Screen; THP-1 LPS/ATP IL-1B secretion, AlphaLISA, 16 h; hits give low values; activity change, % at 57.5 µM; hit rate 4.7% among 360,000; in the data active means activity change below about -50%; inconclusive means mostly about -30% to -49%
#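 Secreted IL-1B measured by AlphaLISA bead assay after 16 h compound exposure of THP-1 cells; compounds (final up to 57.5 uM) added 1 h before LPS (250 ng/mL) and ATP (1.25 mM) stimulation; lower signal means less secretion.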
# HT1080 IDH1KD tx = qHTS for induction of synthetic lethality in tumor cells producing 2HG: qHTS for the HT-1080-IDH1KD cell line. HT-1080 IDH1 knockdown viability, ATP luminescence, 48 h. Potency, µM (highest dose often 46.1 µM), inactives show at the highest dose activity, negative = toxicity, most hits filed as cytotoxic. hit rate 2% among 360,000. AID 686971, 2013;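 further: potency means the concentration at half of the fitted maximal effect; 0% = DMSO wells and -100% = cell-free medium wells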
#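 Knockdown cells (IDH1KD HT-1080) received compounds 2 h after plating at 750 cells/well and were kept 48 h at 37 °C in 5% FBS RPMI. A CellTiter-Glo luminescence read gave % activity for curve fitting.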
# TDP1 cell CPT = qHTS for Inhibitors of human tyrosyl-DNA phosphodiesterase 1 (TDP1): qHTS in cells in presence of CPT. chicken DT40 Tdp1-/-;hTDP1 cells + 20 nM CPT, ATP luminescence, 48 h. Potency, µM (highest dose often 46.2 µM), inactives show top-dose activity change, negative = growth inhibition, usual class: inhibitors. hit rate 12% among 420,000. AID 686979, 2013; further: potency means the concentration at half of the fitted maximal effect; nearly all actives have a fitted effect of over 55% in size
#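 Cell growth measured by CellTiter-Glo luminescence after a minimum 48 h, 37 C compound exposure with 20 nM CPT in Tdp1-knockout DT40 cells stably expressing hTDP1, seeded 400/well; qHTS titration format.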
# An asterisk follows results filed as active; i = inactive; u = inconclusive; x = no result given; [ ] = remark or other dose. Unless noted, the call rests on the fitted dose curve; in most records, active means well fitted curve in the direction sought with a large enough effect; inconclusive means small, poorly fitted or top-dose-only effect, or another doubt; inactive means no such curve, though single readings can be large; an effect the other way counts as inactive or inconclusive. Unless noted, on the % scale 0 is the no-effect control and ±100 the full control effect.
SMILES,HT1080-NT tox,TDP1 cell noCPT,IL-1B inflam inh,HT1080 IDH1KD tx,TDP1 cell CPT
Cc1ccc(Cl)cc1-n1ncc2c(N3CCC(C)CC3)ncnc21,x,9.2µM*,x,x,23µM*
Cc1nc2cc(NC(=O)c3cccc(S(C)(=O)=O)c3)ccc2o1,10%,0%,3,9%,-1%
CCOC(=O)C1=C(C)N=c2s/c(=C/c3cccc([N+](=O)[O-])c3O)c(=O)n2C1c1ccccc1 (stereo not drawn),-4%,16µM*,14,-11%,13µM*
COC(=O)CNC(=O)c1cnn(-c2ncc3c(n2)-c2ccccc2CCC3)c1C1CC1,x,-26%,x,x,-13%[9.04 µM]
COc1ccc(-n2nc3c(c2NC(=O)C(C)Oc2ccccc2)CS(=O)(=O)C3)cc1 (stereo not drawn),-3%,22%,9,4%,u
O=C(NC1CCC(O)CC1)c1cccnc1Sc1ccccc1Cl (stereo not drawn),10%,-17%,i,23%,-1%
CCN(CC)C(=O)c1[nH]cnc1C(=O)Nc1ccc(C)cc1,14%,-14%,-11,5%,-8%
CCc1ccc2c(c1)NC(c1cccs1)=NC(c1ccc(F)cc1)=N2,x,23µM*,x,x,23µM*
COc1ccc(NC(=O)C(Cc2ccccc2)n2cccc2)cc1OC (stereo not drawn),-8%,21µM*,-12,-8%,8.2µM*
O=C(O)CNC(=O)C1CCCN1C(=O)CNC(=O)OCc1ccccc1 (stereo not drawn),10%,2%,-3,24%,18%
CC(C)(Oc1ccc(Cl)cc1)C(=O)NCC(c1cccs1)N1CCOCC1 (stereo not drawn),-11%,18µM*,-7,-11%,u
COc1ccc(C(CNC(=O)COc2ccc(Cl)c(C)c2)N2CCOCC2)cc1 (stereo not drawn),x,u,x,x,21µM*
CN1C(=O)[C@H]2[C@@H](c3ccc(C(F)(F)F)cc3)N[C@]3(CCCN(Cc4ccc(F)cc4)C3=O)[C@H]2C1=O,-18%,7.3µM*,14,-10%,9.2µM*
CCn1cc(C(=O)NCCOC)c(=O)c2cc(S(=O)(=O)N3CCOCC3)ccc21,x,4%,x,x,0%
CCN=C1S/C(=C\c2cn(C(C)=O)nc2-c2ccccc2)C(=O)N1CC,21%,u,-4,-3%,16µM*
CCCNc1c(NS(=O)(=O)c2ccc(OC)c(OC)c2)c(=O)oc2ccccc12,13%,-23%,0,10%,-19%
CCOC(=O)c1ccc(-n2c(C)nc3ccc(Br)cc3c2=O)cc1,14%,u,12,4%,u
O=C(Cc1ccccc1[N+](=O)[O-])Nc1nccs1,1%,u,15,0%,8.2µM*
CN1CCN(CC(=O)Nc2c(C(=O)c3ccccc3)oc3ccccc23)CC1,23µM*,u,-71*,21µM*,u
CCc1cccc(NC(=O)Cc2ccc(OC)c(OC)c2)c1,-10%,13µM*,-6,-10%,u
CCN(CC(=O)Nc1ccccc1OC)C(=O)CC1CCCC1,10%,19%,14,4%,-13%
N=c1n(CCN2CCCCC2)c2ccccc2n1CC(O)COc1ccc(Cl)cc1Cl (stereo not drawn),x,4.6µM*,x,x,3.7µM*
CC(C)OC(=O)Cn1cc(C#N)c2ccccc21,-4%,-5%,-5,-5%,1%
CCOC(=O)c1cnc(SCc2nc(N)nc(Nc3ccc(C)cc3)n2)nc1N,u,u,-52*,u,21µM*
Cc1nnc(-c2cccc(Br)c2)c2cn(-c3ccccc3Cl)nc12,4%,u,u,-1%,23µM*
SMILES,HT1080-NT tox,TDP1 cell noCPT,IL-1B inflam inh,HT1080 IDH1KD tx,TDP1 cell CPT
O=C(O)c1ccc(NS(=O)(=O)c2ccc(Cl)cc2)cc1,-13%,-15%,7,-3%,-15%
CC1(C(=O)O)CCCN(C(=O)c2ccc(OC(F)F)cc2)C1 (stereo not drawn),25%,-5%,11,10%,-14%
S=C(Nc1ccccc1)Nc1ccc(Br)cc1,1%,21µM*,9,2%,16µM*
Cc1ccc(/C=N/N2CCN(Cc3cccc4ccccc34)CC2)o1,1%,u,u,-3%,-22%
CC(=O)Nc1ccc(NC(=O)C2CCCCN2S(=O)(=O)c2ccc(C(C)(C)C)cc2)cc1 (stereo not drawn),-15%,u,13,-20%,23µM*
CCc1ccc(NC(=O)CC2C(=O)N(c3ccc(Cl)cc3)C(=O)N2Cc2ccco2)cc1 (stereo not drawn),x,u,x,x,21µM*
CCOC(=O)[C@@H](C)N(C(=O)OC(C)(C)C)S(=O)(=O)N(Cc1ccccc1)[C@H](C(=O)OC)C(C)C,9%,u,57,3%,23µM*
Cc1ccc(-c2nnc(-c3cccc4ccccc34)o2)cc1,-4%,21µM*,-3,-8%,16µM*
C/C=C/c1ccc(OCCCCN2CC(C)CC(C)C2)c(OC)c1 (stereo not drawn),23µM*,u,-70*,21µM*,u
N#C/C(=C\c1cn(Cc2ccccc2)c2ccccc12)C(=O)NCc1ccco1,-6%,u,-3,-15%,u
CCOC(=O)Cn1cc(C#N)c2cccc(CC)c21,-1%,5%,6,-2%,-2%
CCOc1ccc(CNCc2c(C(=O)O)n(Cc3ccccc3F)c3cc(OC)ccc23)cc1,x,5.8µM*,x,x,18µM*
CCC(C)n1c(=O)c2sccc2n2c(CCCC(=O)NCc3ccccc3Cl)nnc12 (stereo not drawn),x,-21%,x,x,1%
CCCCOc1ccc(-c2cn3ccccc3n2)cc1[N+](=O)[O-],-22%,26µM*,-11,u,u
C=CCn1c(SCC(=O)Nc2cccc(S(N)(=O)=O)c2)nnc1C1CCCCC1,3%,-2%,16,-1%,-21%
